Source: PubChem BioAssay (NCATS)
Inconclusive results are not listed.

Experiment: qHTS Assay for Lipid Storage Modulators (AID 1519)
Settings: Drosophila S3 cells, BODIPY lipid droplet/cell ratio, laser cytometry; measured here: cell count channel max response; cells loaded with oleic acid
Summary of the method: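 Cells seeded at 5,000 per well were treated with compounds over a concentration series and loaded with oleic acid (400 uM, as added). Lipid droplet fluorescence (488 nm excitation, 500-530 nm channel) was read by laser-scanning cytometry and normalized to 20 uM Triacsin C.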

Row | Compound | max response
1 | COC(=O)CC1C(C)(C)C(OC(C)=O)[C@@]2(O)C=C3C4CC(=O)OC(c5ccoc5)[C@]4(C)CCC3[C@@]1(C)C2=O (stereo partly drawn) | 10.1%
2 | CC(=O)OCC(=O)C1CCC2C3CCC4=CC(=O)CC[C@@]4(C)C3CC[C@]12C (stereo partly drawn) | 5.1%
3 | CCCCCC1C(=O)CCC1CC(=O)O (stereo not drawn) | 21.6%
4 | CCC(/C=C/C(C)C1CCC2C3CCC4=CC(=O)CC[C@@]4(C)C3CC[C@@]12C)C(C)C (stereo partly drawn) | 11.9%
5 | CC(=O)OC1C[C@@]2(C)C(c3ccoc3)OC(=O)C3O[C@@]32[C@]2(C)C(OC(C)=O)CC3C(C)(C)C(OC(C)=O)CC(OC(C)=O)[C@@]3(C)C12 (stereo partly drawn) | -1.68%
6 | Cc1cn(C2CCC(CO)O2)c(=O)[nH]c1=O (stereo not drawn) | 13.1%
7 | COc1c(O)cc2c(c1O)C1OC(CO)C(O)[C@H](O)[C@H]1OC2=O (stereo partly drawn) | 7.39%
8 | COc1ccc2c(c1)OCC(Cc1ccc(OC)c(O)c1)C2=O (stereo not drawn) | 3.51%
9 | CC(=O)OC1C=C[C@]2(C)C(CC(OC(C)=O)[C@@]3(C)C4=CC(=O)OC(c5ccoc5)[C@]4(C)CCC23)C1(C)C (stereo partly drawn) | -3.66%
10 | CC1(C)C(=O)CC[C@@]2(C)C1CC(O)[C@@]1(C)C3=CC(=O)OC(c4ccoc4)[C@]3(C)CCC21 (stereo partly drawn) | 13.9%
11 | C/C=C(\C)C(=O)OC1[C@@H]2C=C3C4CC(=O)OC(c5ccoc5)[C@]4(C)CCC3[C@@](C)(C2=O)C(C(O)C(=O)OC)C1(C)C (stereo partly drawn) | 8.66%
12 | COc1ccc(C2CC(=O)c3c(O)cc(O[C@H]4OC(COC5OC(C)C(O)C(O)[C@@H]5O)C(O)C(O)C4O)cc3O2)cc1O (stereo partly drawn) | 1.58%
13 | CNc1ccccc1C(=O)N1CCc2c([nH]c3ccccc23)C1=O | 12.5%
